# MCF10A rereplic: inducers of DNA re-replication in MCF 10A breast cells; MCF 10A DNA re-replication, Hoechst nuclear intensity, 48 h; Potency, µM (series often up to 46.1 µM), inactives show top-dose activity, positive = re-replication, actives largely listed as activators; 2.9% of 350,000 active; AID 624296; note: % of control where 0% means no effect; nearly all actives have a fitted effect of over 50% in size
# HT1080 IDH1KD tx: HT-1080 IDH1 knockdown cell toxicity (counter line) | HT-1080 IDH1 knockdown viability, ATP luminescence, 48 h | 2% of 360,000 active | Potency, µM (doses to about 46.1 µM), without a hit: top-dose activity, negative = toxicity, usual class: cytotoxic;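 note: 0% = DMSO wells and -100% = cell-free medium wells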
#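 In this qHTS, HT-1080 cells depleted of IDH1 are exposed for 48 h at 37 °C to compound titrations. Toxicity is scored from CellTiter-Glo luminescence, with DMSO as full viability and medium alone as none.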
# HT1080NT lethal: kills 2HG-producing HT-1080-NT fibrosarcoma cells. 1.6% of 360,000 active. HT-1080-NT fibrosarcoma viability, CellTiter-Glo ATP luminescence, 48 h. Potency, µM (titrated, usually from 46.1 µM), without a hit: at the highest dose activity, negative = less viability, usual class: cytotoxic. AID 686970;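 note: NT is the 2HG producing partner of a matched IDH1 knockdown line; 0% = DMSO-treated cells and -100% = media-only wells without cells; nearly all actives have a fitted effect of over 55% in size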
#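 Read-out is CellTiter-Glo luminescence after 10 minutes at room temperature, following 48 hours' compound treatment of HT-1080-NT cells (750 cells/well, RPMI, 5% FBS, 37 degrees C).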
# SW480 rerep: induces DNA re-replication in SW480 colon adenocarcinoma cells | SW480 DNA re-replication, Hoechst DNA content imaging, 48 h | Potency, µM (top dose mostly 46.1 µM), inactives show at the highest dose re-replication activation, hits mostly activators | 1.8% of 340,000 active | AID 624297; note: % of control where 0% means no effect; nearly all actives have a fitted effect of over 55% in size
#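 First, 250 cells per well were seeded. Next, compound or vehicle (23 nL) was pinned in, plates sat 48 hr at 37 C. Finally Hoechst was added for 40 min before fluorescence scanning.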
# KB-3-1 tox: kills parental KB-3-1 adenocarcinoma cells | 1.4% of 400,000 active | Potency, µM (titrated, usually from 46.1 µM), actives largely listed as cytotoxic | KB-3-1 viability, CellTiter-Glo ATP luminescence, 72 h; note: % is set by controls: 0 for no effect and ±100 for the full control effect; nearly all actives have a fitted effect of over 60% in size
#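 Cytotoxicity in the drug-sensitive parental line KB-3-1 was scored as loss of CellTiter-Glo luminescence following 72 h incubation with compound. Values come from curve fitting of normalized concentration-response data.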
# KB-V1 MDR tox: kills drug-selected multidrug resistant KB-V1 cells. KB-V1 MDR cells viability, CellTiter-Glo, 72 h. Potency, µM (top dose mostly 46.1 µM), hits mostly cytotoxic. 3.4% of 400,000 active; note: % is set by controls: 0 for no effect and ±100 for the full control effect; nearly all actives have a fitted effect of over 60% in size
#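 Readout: CellTiter-Glo luminescence, 10 min after addition. Cells: KB-V1 MDR subline, 72 h at 37 degrees C with compound. Analysis: corrected, normalized data fitted to concentration-effect curves.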
# Active calls of the source: *; i = inactive; u = inconclusive; x = no result given; [ ] = another dose, or the depositor's remark. Compounds with a hit are over-represented: about 8% of the library has one in this group of screens. Calls come from the whole dose curve; as a rule, active = well fitted curve in the direction sought with a large enough effect; inconclusive = small, poorly fitted or top-dose-only effect, or another doubt; inactive = no such curve, though single readings can be large; an effect the other way counts as inactive or inconclusive. Potency is the fitted concentration of half-maximal effect.
SMILES,MCF10A rereplic,HT1080 IDH1KD tx,HT1080NT lethal,SW480 rerep,KB-3-1 tox,KB-V1 MDR tox
Cc1cc(-c2ccc(S(=O)(=O)Nc3cccc(C(F)(F)F)c3)s2)on1,x,x,x,x,i,i
COc1cc(C(C[N+](=O)[O-])c2c(C)[nH]c3ccccc23)ccc1O (stereo not given),0%,-11%,1%,-1%,u,u
C/C(N)=C(/C#N)C(=O)CSc1nc2cc(Cl)ccc2s1,-1%,-16%,35µM*,-1%,i,u
COc1cccc(NC(=O)CSc2nc3ccccc3c(=O)n2Cc2cccs2)c1,9%,-1%,10%,5%,i,5.2µM*
c1ccc(-c2nnc(-c3ccco3)o2)cc1,5%,13%,7%,0%,i,i
COc1cc(OC)c(NC(=O)N2CCOc3ccc(C)cc32)cc1Cl,x,x,x,x,i,i
O=C(CSc1nnc(NC(=O)c2ccco2)s1)NC1CCCCC1,0%,-2%,2%,-2%,i,23µM*
COc1ccc(C)cc1-n1nnnc1SCc1csc(C)n1,2%,5%,9%,1%,i,i
COc1ccccc1NC(=O)CCNS(=O)(=O)c1ccc2c(c1)CCN2C(=O)C1CC1,x,x,x,x,i,i
COc1ccc2cc(Br)ccc2c1CC(=O)NC1CC(C)(C)NC(C)(C)C1,10%,16µM*,u,u,i,u
Nc1cccc(N2C(=O)c3cccc4c(N)ccc(c34)C2=O)c1,2%,2%,2%,-22%,i,i
O=C(c1ccc(Cn2cc(Br)cn2)cc1)N1CCN(c2ccccc2)CC1,21µM*,u,u,15µM*,i,i
CCN1CCN(C(c2cccnc2)c2c(NC(=O)c3ccco3)sc(C)c2C)CC1 (stereo not given),u,0%,-1%,-32%,i,i
Cc1nn(C(=O)COc2ccccc2Br)c(C)c1Sc1ccccc1,x,x,x,x,i,i
CC(=O)c1ccc(OCCCC(=O)Nc2cc(S(=O)(=O)N(C)C)ccc2C)cc1,-3%,-1%,1%,16µM*,u,23µM*
Nn1cnnc1N/N=C/c1ccc(Cl)cc1Cl,13%,u,u,-14%,i,i
CCn1cc(Cl)c(C(=O)N2N=C(c3ccc4ccccc4c3)CC2c2ccccc2O)n1 (stereo not given),29%,u,u,u,21µM*,u
O=C(Cn1cc(S(=O)(=O)Cc2cccc(Cl)c2)c2ccccc21)NCc1ccccc1Cl,x,x,x,x,i,i
COc1ccc(C=CC(=O)c2ccc(OC)c(OC)c2O)cc1OC,u,26µM*,u,u,i,u
COC(=O)C1=CN(c2ccc(N3CCOCC3)cc2)C(N)=C(C#N)C1c1ccccc1 (stereo not given),x,-10%,-14%,x,u,i
COCc1c(C(=O)Nc2ccc(C)c(S(=O)(=O)N3CCOCC3)c2)oc2ccccc12,u,-2%,6%,-1%,u,4.6µM*
Cc1ccc2nc(N(CCCN(C)C)C(=O)c3ccc(S(=O)(=O)N4CCCCCC4)cc3)sc2c1,0%,18µM*,u,u,u,i
Fc1c(F)c(F)c(/C=N/NC(=S)Nc2cccnc2)c(F)c1F,11µM*,16µM*,u,u,i,i
CCOc1ccc(NC(=O)C(=O)NCCc2sc(-c3ccc(C)cc3)nc2C)cc1,x,x,x,x,i,i
O=C(Cn1cnc2sc(-c3ccccc3)cc2c1=O)NCCc1ccccc1,u,-5%,-6%,u,i,u
SMILES,MCF10A rereplic,HT1080 IDH1KD tx,HT1080NT lethal,SW480 rerep,KB-3-1 tox,KB-V1 MDR tox
Cn1c2ccccc2c2cc(/C=N/NC(=O)c3ccccc3F)ccc21,u,18µM*,u,u,i,i
N#CC1=C(N)OC2=C(CC/C2=C\c2ccccc2)C1c1ccccc1 (stereo not given),5.8µM*,-21%,-21%,15µM*,u,u
CCOC(=O)c1ccccc1NC(=O)CN1C(=O)CC(c2ccccc2)Sc2ccccc21 (stereo not given),x,x,x,x,u,12µM*
COc1cc(/C=N/NC(=O)c2cccnc2)ccc1OS(=O)(=O)c1cc(C)ccc1C,u,-23%,-27%,u,i,i
COc1ccc(C2C(=O)N(CCc3ccccc3)CC(=O)N2C2CCCCC2)cc1 (stereo not given),3%,u,-6%,3%,i,3.7µM*
Cc1ccc(NS(=O)(=O)c2cc(C(=O)N3CCc4ccccc4C3)ccc2Cl)cc1,u,-25%,u,u,i,16µM*
O=C(Cn1cnc2sc(-c3ccccc3)cc2c1=O)NCc1ccco1,u,u,u,u,18µM*,u
CC12CCC(=O)N1C(C(=O)N1CCN(c3ccccc3)CC1)CS2 (stereo not given),0%,14%,9%,-1%,i,i
Fc1ccc(CN2CCN3CCCC3C2C2CCCCC2)cc1F (stereo not given),21µM*,u,-28%,u,i,i
COCCCNC(=O)Cn1c(=O)n(-c2cccc(C)c2)c(=O)c2c3c(sc21)CN(C(C)=O)CC3,x,x,x,x,i,i
COc1ccc(N2CCN(C(=O)CCS(=O)(=O)c3ccc4c(c3)CCN4C(=O)C3CC3)CC2)cc1,u,-5%,3%,5.8µM*,i,i
CCOc1ccc2cc(C(=O)NCc3ccccc3)c(=N)oc2c1,u,-26%,-14%,1%,i,i
Cc1ccc(-c2csc(NC(=O)CSc3nc4ccccc4[nH]3)n2)cc1,u,-21%,0%,-5%,i,i
CC(C)(C)OC(=O)C(Cl)(C(=O)OC(C)(C)C)c1ccc2nnnn2n1,u,18µM*,u,u,i,i
Cn1c(=O)[nH]c(=O)c2c1nc(N1CCOCC1)n2CCSc1nnnn1-c1ccccc1,-1%,15%,15%,-15%,i,i
C[C@@H](CN=[N+]=[N-])CN1CC[C@H](NC(=O)OCc2ccccc2)CCC1=O,2%,5%,10%,-34%,i,i
O=C(Cn1cnc2sc(-c3ccccc3)cc2c1=O)NCc1ccccc1,4.6µM*,6.3µM*,7.9µM*,16µM*,7.3µM*,i
